# Assay results: PubChem BioAssay
# For part of these data: Results with a measured potency or affinity are listed apart. Active and inactive are the calls of the source.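 How the source made its calls, unless noted: active means primary screen active and over 50% activation in each of two duplicate runs; inactive means the rest.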
# Legend:
# [1] = tested on: TRPC4 beta (transient receptor potential cation channel C4), mouse; experiment: activators of mouse TRPC4 channel, confirmation, cell-based, Fluo4 calcium, HEK293 TRPC4beta/mu-opioid, duplicates, 10 µM (AID 2426;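 active means fluorescence ratio normalized to control raised more than 50% in primary screen plus both repeat runs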;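 on activation: percent rise of integrated ratio over buffer wells lacking compound which define 0%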); settings: Fluo4 calcium fluorescence, at 10 µM; active compounds read high
# [2] = tested on: transient receptor potential cation channel C4 beta (TRPC4), mouse; experiment: activators of mouse TRPC4 channel, confirmation, cell-based, second round, Fluo4, HEK293 TRPC4beta/mu-opioid, 1 µM (AID 2461); settings: Fluo4 calcium fluorescence, at 1 µM; active compounds read high;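 on activation: 0% = wells without test compound as baseline of integrated fluorescence ratio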
# [3] = tested on: TRPC4 (transient receptor potential cation channel C4 beta), mouse; experiment: positive allosteric modulators of mouse TRPC4, confirmation, cell-based, second round, Fluo-4, HEK293 TRPC4beta/mu-opioid, 1 µM (AID 2554;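 active means primary screen hit whose fluorescence ratio, in both repeats, exceeds the weak agonist control mean by 3 SD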); settings: DAMGO EC20, Fluo-4 calcium flux, at 1 µM; active compounds read high
# [4] = tested on: TRPC4 beta (transient receptor potential cation channel C4), mouse; experiment: positive allosteric modulators of mouse TRPC4, confirmation, cell-based, Fluo-4, HEK293 TRPC4beta/mu-opioid (AID 2555;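 active means primary screen hit whose calcium fluorescence ratio, in both repeats, exceeds the weak agonist control mean by 3 SD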); settings: DAMGO EC20, Fluo-4 calcium flux, at 10 µM; active compounds read high
# [5] = molecular target: Short transient receptor potential channel 4 (Mus musculus) (UniProt Q9QUQ5); experiment: inhibitors of mouse TRPC4 channel, confirmation, cell-based, Fluo4, HEK293 TRPC4beta/mu-opioid (AID 2636;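 active means calcium signal cut by more than 3 SD below the full-agonist control yet still positive, in both repeats and the earlier primary screen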); settings: DAMGO, Fluo4 calcium flux, at 10 µM; active compounds read high
# [6] = molecular target: Short transient receptor potential channel 4 (Mus musculus) (UniProt Q9QUQ5); experiment: inhibitors of mouse TRPC4 channel, confirmation, cell-based, second round, Fluo4, HEK293 TRPC4beta/mu-opioid, 1 µM (AID 2637;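 active means calcium signal ratio cut to more than 3 SD under the fully stimulated control mean yet still positive, in both repeats and the primary screen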); settings: Fluo4 calcium flux, DAMGO, at 1 µM; active compounds read high
# [7] = molecular target: Short transient receptor potential channel 4 (Mus musculus) (UniProt Q9QUQ5); experiment: TRPC4 positive allosteric modulators, dose response, cell-based, HEK293 TRPC4/mu-opioid, Fluo-4 calcium, EC20 DAMGO (AID 434941;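 active means earlier screen potentiator hit that boosts the TRPC4 ion channel at some dose, with a dose response; inactive means no potentiation, no dose response, or not a prior hit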;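 further: calcium entry triggered by an EC20 dose of DAMGO at the co-expressed mu-opioid receptor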)
# [8] = molecular target: Short transient receptor potential channel 4 (Mus musculus) (UniProt Q9QUQ5); experiment: mouse TRPC4 channel inhibitors, dose response, cell-based, HEK293 TRPC4/mu-opioid, Fluo-4 calcium (AID 434942;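 active means primary screen inhibitor hit that blocks the TRPC4 channel at some tested dose, yielding a dose curve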)
# [9] = molecular target: Short transient receptor potential channel 6 (Mus musculus) (UniProt Q61143); experiment: inhibition of mouse TRPC6 channel, confirmation, selectivity assay for TRPC4 inhibitor project, cell-based, HEK293, membrane potential dye, duplicate (AID 434948;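 active means active in primary screen and both duplicates, each dropping signal beyond three positive-control SD with fluorescence still positive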); settings: HEK293 TRPC6, membrane potential dye fluorescence, at 10 µM, stimulated with maximal-effect acetylcholine; active compounds read high
# [10] = molecular target: Short transient receptor potential channel 6 (Mus musculus) (UniProt Q61143); experiment: activation of mouse TRPC6 channel, confirmation, selectivity assay for TRPC4 activator project, cell-based, HEK293, membrane potential dye, duplicate (AID 434950;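 active means membrane potential signal rise above negative control mean plus 3 SD in both duplicates, also active in the earlier TRPC4 screen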;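 on activation: 0% = buffer only wells and 100% = acetylcholine maximal-effect wells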); settings: HEK293 TRPC6, membrane potential fluorescence, at 10 µM; active compounds read high
# [11] = molecular target: Short transient receptor potential channel 6 (Mus musculus) (UniProt Q61143); experiment: TRPC6 potentiation by TRPC4 potentiator hits, confirmation, selectivity assay for TRPC4 potentiator project, HEK293 cells, membrane potential dye, duplicate (AID 434952;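 active means compound raising the membrane signal above positive-control mean plus 3 SD in both repeats, and a primary screen hit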); settings: HEK293 TRPC6, membrane potential dye fluorescence, at 10 µM, maximal acetylcholine added after compound; active compounds read high
# [12] = molecular target: Short transient receptor potential channel 4 (Mus musculus) (UniProt Q9QUQ5); experiment: calcium flux activators in TRPC4/5HT1a cells, counter-screen for TRPC4 activator project, cell-based, second counter screen, HEK293 TRPC4/5HT1a, Fluo-4 (AID 434977;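 active means calcium signal rise above buffer-control mean plus 5 SD in both duplicates, and also a hit in the primary screen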;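 on activation: plate controls were assay buffer for no effect and maximal serotonin response for full effect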); settings: Fluo-4 calcium flux, at 10 µM; active compounds read high
# [13] = calcium flux inhibitors in TRPC4/5HT1a cells, confirmation, counter-screen for TRPC4 inhibitor project, cell-based, second counter screen, HEK293 TRPC4/5HT1a, Fluo-4 (AID 434978;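 active means primary screen active whose calcium signal fell more than 3 SD beyond the full-serotonin control mean in both duplicate plates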;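 further: serotonin given first at submaximal then at maximal dose after compound preincubation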); settings: Fluo-4 calcium flux, at 10 µM, serotonin added to trigger calcium flux; active compounds read high
# [14] = tested on: TRPC4 (mouse), co-expressed with 5HT1a in HEK293; experiment: calcium flux potentiators in TRPC4/5HT1a cells, confirmation, counter-screen for TRPC4 potentiator project, cell-based, second counter screen, HEK293 TRPC4/5HT1a, Fluo-4 (AID 434979;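 active means signal rise over 3 SD above mean of control wells given weak agonist, in both repeats and first screen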); settings: Fluo-4 calcium flux, at 10 µM, serotonin added at its EC20 dose; active compounds read high
# [15] = calcium flux activation in mu-opioid HEK293 cells, confirmation, counter-screen for TRPC4 activator project, cell-based, HEK293 mu-opioid receptor line (AID 449723;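 active means hit in primary screen, with calcium signal over 5 SD above buffer well mean in both duplicates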;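 further: counter screen cells carry the mu-opioid receptor alone and lack TRPC4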); settings: Fluo-4 calcium fluorescence, at 10 µM; active compounds read high
# [16] = calcium flux enhancement in mu-opioid HEK293 cells, confirmation, counter-screen for TRPC4 allosteric potentiator project, cell-based, HEK293 mu-opioid receptor line (AID 449724;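 active means calcium signal rise more than 3 SD above the low-dose agonist control mean, in both duplicate plates and the primary screen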); settings: Fluo-4 calcium flux, at 10 µM, compound added before EC20 DAMGO stimulus; active compounds read high
# Chain of Short transient receptor potential channel 6 (Mus musculus) (Q61143 whole entry, looked up): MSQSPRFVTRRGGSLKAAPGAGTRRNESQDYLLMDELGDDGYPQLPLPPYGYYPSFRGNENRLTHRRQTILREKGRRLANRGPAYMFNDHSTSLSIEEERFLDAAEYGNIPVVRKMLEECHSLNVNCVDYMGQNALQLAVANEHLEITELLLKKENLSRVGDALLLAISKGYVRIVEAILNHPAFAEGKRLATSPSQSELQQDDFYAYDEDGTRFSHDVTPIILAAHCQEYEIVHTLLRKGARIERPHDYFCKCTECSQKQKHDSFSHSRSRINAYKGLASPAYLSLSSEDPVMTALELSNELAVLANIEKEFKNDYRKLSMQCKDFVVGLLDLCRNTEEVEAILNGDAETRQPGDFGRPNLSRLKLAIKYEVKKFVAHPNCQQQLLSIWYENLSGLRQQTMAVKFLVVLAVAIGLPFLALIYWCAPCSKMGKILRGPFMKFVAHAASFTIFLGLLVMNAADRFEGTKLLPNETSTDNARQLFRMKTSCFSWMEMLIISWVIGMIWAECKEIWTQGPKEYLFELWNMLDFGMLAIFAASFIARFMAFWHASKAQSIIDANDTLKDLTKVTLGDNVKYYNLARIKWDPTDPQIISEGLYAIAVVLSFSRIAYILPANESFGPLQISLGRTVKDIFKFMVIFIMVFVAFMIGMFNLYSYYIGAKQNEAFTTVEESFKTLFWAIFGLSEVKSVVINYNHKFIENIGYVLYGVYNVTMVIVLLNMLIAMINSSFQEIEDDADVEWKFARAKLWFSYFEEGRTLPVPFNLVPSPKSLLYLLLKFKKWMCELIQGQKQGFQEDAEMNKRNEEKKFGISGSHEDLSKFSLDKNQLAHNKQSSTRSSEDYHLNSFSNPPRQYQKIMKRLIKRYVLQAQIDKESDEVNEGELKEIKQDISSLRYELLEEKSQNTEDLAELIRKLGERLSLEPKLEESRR
# Chain of Short transient receptor potential channel 4 (Mus musculus) (Q9QUQ5 whole entry, looked up): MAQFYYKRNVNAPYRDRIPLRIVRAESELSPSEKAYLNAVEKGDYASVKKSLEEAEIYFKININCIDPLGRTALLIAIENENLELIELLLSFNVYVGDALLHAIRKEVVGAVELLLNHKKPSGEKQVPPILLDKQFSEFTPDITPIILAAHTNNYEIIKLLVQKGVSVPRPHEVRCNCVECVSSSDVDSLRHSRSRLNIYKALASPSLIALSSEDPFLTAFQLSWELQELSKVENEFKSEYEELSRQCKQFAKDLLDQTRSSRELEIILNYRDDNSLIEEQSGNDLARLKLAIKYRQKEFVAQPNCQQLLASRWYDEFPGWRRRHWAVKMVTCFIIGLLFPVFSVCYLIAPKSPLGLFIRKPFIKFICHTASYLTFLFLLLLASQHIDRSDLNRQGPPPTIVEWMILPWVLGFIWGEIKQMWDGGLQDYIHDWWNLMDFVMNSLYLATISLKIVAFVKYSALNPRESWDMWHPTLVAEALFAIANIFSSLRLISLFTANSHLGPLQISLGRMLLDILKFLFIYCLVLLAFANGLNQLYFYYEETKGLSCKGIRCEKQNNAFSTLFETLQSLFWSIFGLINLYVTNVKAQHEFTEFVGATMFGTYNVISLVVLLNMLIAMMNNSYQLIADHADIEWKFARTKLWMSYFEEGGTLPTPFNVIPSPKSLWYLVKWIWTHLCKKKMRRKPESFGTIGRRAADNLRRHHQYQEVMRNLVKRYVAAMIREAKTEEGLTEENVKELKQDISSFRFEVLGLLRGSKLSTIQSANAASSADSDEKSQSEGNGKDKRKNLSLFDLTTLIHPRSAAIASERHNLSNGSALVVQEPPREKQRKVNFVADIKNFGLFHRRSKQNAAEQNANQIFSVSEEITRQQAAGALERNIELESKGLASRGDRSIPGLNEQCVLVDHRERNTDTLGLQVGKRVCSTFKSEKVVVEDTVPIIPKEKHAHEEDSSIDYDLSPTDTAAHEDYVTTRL
compound,measurement,setting,value
CCCN1CCN(C(=O)Cn2c(=O)oc3cc(S(=O)(=O)NCc4ccccc4)ccc32)CC1,activation,[1],168% (active)
same,outcome,[2],inactive
same,outcome,[3],inactive
same,outcome,[4],inactive
same,outcome,[5],inactive
same,outcome,[6],inactive
same,outcome,[7],inactive
same,outcome,[8],inactive
same,outcome,[9],inactive
same,outcome,[10],inactive
same,outcome,[11],inactive
same,activation,[12],26.3% (active)
same,outcome,[13],inactive
same,outcome,[14],inactive
same,outcome,[15],inactive
same,outcome,[16],inactive
Cc1ccc(NC(=O)CCN2CCC(Cc3ccccc3)CC2)cc1,outcome,[1],inactive
same,outcome,[2],inactive
same,outcome,[3],inactive
same,outcome,[4],inactive
same,outcome,[5],inactive
same,outcome,[6],inactive
same,outcome,[7],inactive
same,outcome,[8],inactive
same,outcome,[9],inactive
same,outcome,[10],inactive
same,outcome,[11],inactive
same,activation,[12],15.7% (active)
same,outcome,[13],inactive
same,outcome,[14],inactive
same,outcome,[15],inactive
same,outcome,[16],inactive
CN(C)C(CNC(=O)NC1CCCCC1)c1cccnc1 (stereo not given),activation,[1],79% (active)
same,activation,[2],98% (active)
same,outcome,[3],inactive
same,outcome,[4],inactive
same,outcome,[5],inactive
same,outcome,[6],inactive
same,outcome,[7],inactive
same,outcome,[8],inactive
same,outcome,[9],inactive
same,activation,[10],29.5% (active)
same,outcome,[11],inactive
same,outcome,[12],inactive
same,outcome,[13],inactive
same,outcome,[14],inactive
same,outcome,[15],inactive
same,outcome,[16],inactive
N=c1n(Cc2ccccc2)c2ccccc2n1CC(O)COc1ccccc1 (stereo not given),outcome,[1],inactive
same,outcome,[2],inactive
same,outcome,[3],inactive
same,outcome,[4],inactive
same,outcome,[5],inactive
same,outcome,[6],inactive
same,outcome,[7],inactive
same,outcome,[8],inactive
same,outcome,[9],inactive
same,activation,[10],54% (active)
same,outcome,[11],inactive
same,outcome,[12],inactive
same,outcome,[13],inactive
same,outcome,[14],inactive
same,outcome,[15],inactive
same,outcome,[16],inactive
COc1ccc(-c2nc(CSCC(=O)NC3CCN(Cc4ccccc4)CC3)c(C)o2)cc1OC,activation,[1],107% (active)
same,outcome,[2],inactive
same,outcome,[3],inactive
same,outcome,[4],inactive
same,outcome,[5],inactive
same,outcome,[6],inactive
same,outcome,[7],inactive
same,outcome,[8],inactive
same,outcome,[9],inactive
same,activation,[10],99.5% (active)
same,outcome,[11],inactive
same,activation,[12],23.1% (active)
same,outcome,[13],inactive
same,outcome,[14],inactive
same,outcome,[15],inactive
same,outcome,[16],inactive
CNCCOc1ccc(Cl)c(Cl)c1,activation,[1],81% (active)
same,activation,[2],54% (active)
same,potentiation,[3],44% (active)
same,potentiation,[4],23% (active)
same,outcome,[5],inactive
same,outcome,[6],inactive
same,outcome,[7],inactive
same,outcome,[8],inactive
same,outcome,[9],inactive
same,activation,[10],39.5% (active)
same,outcome,[11],inactive
same,activation,[12],24.9% (active)
same,outcome,[13],inactive
same,potentiation,[14],24% (active)
same,outcome,[15],inactive
same,outcome,[16],inactive
CN1CCN(c2ccc(NC(=O)c3ccc(-c4cccc([N+](=O)[O-])c4)o3)cc2)CC1,activation,[1],87% (active)
same,outcome,[2],inactive
same,outcome,[3],inactive
same,outcome,[4],inactive
same,outcome,[5],inactive
same,outcome,[6],inactive
same,outcome,[7],inactive
same,outcome,[8],inactive
same,outcome,[9],inactive
same,outcome,[10],inactive
same,outcome,[11],inactive
same,outcome,[12],inactive
same,outcome,[13],inactive
same,outcome,[14],inactive
same,outcome,[15],inactive
same,outcome,[16],inactive
CCN(Cc1ccccc1)S(=O)(=O)c1ccc(C(=O)N(CCCN(C)C)c2nc3c(F)cccc3s2)cc1,activation,[1],76% (active)
same,outcome,[2],inactive
same,outcome,[3],inactive
same,outcome,[4],inactive
same,outcome,[5],inactive
same,outcome,[6],inactive
same,outcome,[7],inactive
same,outcome,[8],inactive
same,outcome,[9],inactive
same,outcome,[10],inactive
same,outcome,[11],inactive
same,outcome,[12],inactive
same,outcome,[13],inactive
same,outcome,[14],inactive
same,outcome,[15],inactive
same,outcome,[16],inactive
Cc1cccc(C(=O)OC2CCCN(C)C2)c1C (stereo not given),activation,[1],76% (active)
same,outcome,[2],inactive
same,outcome,[3],inactive
same,outcome,[4],inactive
same,outcome,[5],inactive
same,outcome,[6],inactive
same,outcome,[7],inactive
same,outcome,[8],inactive
same,outcome,[9],inactive
same,activation,[10],60.5% (active)
same,outcome,[11],inactive
same,activation,[12],20% (active)
same,outcome,[13],inactive
same,outcome,[14],inactive
same,outcome,[15],inactive
same,outcome,[16],inactive
CN(C)CCCN(C(=O)c1ccc(S(=O)(=O)N2CCc3ccccc3C2)cc1)c1nc2c(F)cc(F)cc2s1,activation,[1],73% (active)
same,outcome,[2],inactive
same,outcome,[3],inactive
same,outcome,[4],inactive
same,outcome,[5],inactive
same,outcome,[6],inactive
same,outcome,[7],inactive
same,outcome,[8],inactive
same,outcome,[9],inactive
same,outcome,[10],inactive
same,outcome,[11],inactive
same,outcome,[12],inactive
same,outcome,[13],inactive
same,outcome,[14],inactive
same,outcome,[15],inactive
same,outcome,[16],inactive
S=C(NCCc1cnc[nH]1)NC1CCCC1,activation,[1],220% (active)
same,activation,[2],135% (active)
same,outcome,[3],inactive
same,outcome,[4],inactive
same,outcome,[5],inactive
same,outcome,[6],inactive
same,outcome,[7],inactive
same,outcome,[8],inactive
same,outcome,[9],inactive
same,outcome,[10],inactive
same,outcome,[11],inactive
same,activation,[12],79.6% (active)
same,outcome,[13],inactive
same,outcome,[14],inactive
same,outcome,[15],inactive
same,outcome,[16],inactive
CCN1CCN(c2ccc(S(=O)(=O)N3CCOCC3)cc2NC(=O)c2ccccc2OC(F)F)CC1,activation,[1],204% (active)
same,activation,[2],136% (active)
same,outcome,[3],inactive
same,outcome,[4],inactive
same,outcome,[5],inactive
same,outcome,[6],inactive
same,outcome,[7],inactive
same,outcome,[8],inactive
same,outcome,[9],inactive
same,outcome,[10],inactive
same,outcome,[11],inactive
same,activation,[12],77.8% (active)
same,outcome,[13],inactive
same,outcome,[14],inactive
same,outcome,[15],inactive
same,outcome,[16],inactive
CCN1CCN(c2ccc(S(=O)(=O)N3CCOCC3)cc2NC(=O)/C=C/c2ccc(OC)cc2OC)CC1,activation,[1],112% (active)
same,outcome,[2],inactive
same,outcome,[3],inactive
same,outcome,[4],inactive
same,outcome,[5],inactive
same,outcome,[6],inactive
same,outcome,[7],inactive
same,outcome,[8],inactive
same,outcome,[9],inactive
same,outcome,[10],inactive
same,outcome,[11],inactive
same,activation,[12],6.55% (active)
same,outcome,[13],inactive
same,outcome,[14],inactive
same,outcome,[15],inactive
same,outcome,[16],inactive
Cc1ccccc1C(=O)NNC(=S)NC(=O)COc1ccccc1,activation,[1],180% (active)
same,outcome,[2],inactive
same,outcome,[3],inactive
same,outcome,[4],inactive
same,outcome,[5],inactive
same,outcome,[6],inactive
same,outcome,[7],inactive
same,outcome,[8],inactive
same,outcome,[9],inactive
same,outcome,[10],inactive
same,outcome,[11],inactive
same,activation,[12],127% (active)
same,outcome,[13],inactive
same,outcome,[14],inactive
same,activation,[15],43.2% (active)
same,outcome,[16],inactive
O=C(COc1cc(Cl)c(Cl)cc1Cl)NCCc1ccccn1,activation,[1],60% (active)
same,outcome,[2],inactive
same,outcome,[3],inactive
same,outcome,[4],inactive
same,outcome,[5],inactive
same,outcome,[6],inactive
same,outcome,[7],inactive
same,outcome,[8],inactive
same,outcome,[9],inactive
same,activation,[10],53.5% (active)
same,outcome,[11],inactive
same,activation,[12],12.5% (active)
same,outcome,[13],inactive
same,outcome,[14],inactive
same,outcome,[15],inactive
same,outcome,[16],inactive
